Assay results: PubChem BioAssay (EPA / NIEHS)
Where “and” joins values, the source holds several entries; their conditions need not be identical. Equal values may be shown once. Records with an inconclusive call do not appear. Some compounds were tested as several samples or in several runs, with calls that do not always agree. Calls of active or inactive are those of the source. How the source made its calls, unless noted: active means hit-call score of the fitted dose curve at least 0.9, where 1 is the maximum; inconclusive means response in the unintended direction; inactive means score below 0.9.

Columns and labels:
[1] = target: Nuclear receptor subfamily 1 group I member 2 (Homo sapiens) (UniProt O75469); assay: NVS_NR_hPXR: NovaScreen (NVS) Nuclear Receptor Binding Assay for human Pregnane X Receptor (PXR) (AID 2283365);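 further: a drop in FRET signal versus DMSO baseline means the compound binds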
How it was run: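 Cell-free TR-FRET binding assay with extracted human PXR protein, read 2 h after dosing. Primary screen run in duplicate at 25 uM, actives followed in concentration series; loss of signal fitted against DMSO baseline.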

[2] = target: human Serotonin Transporter (SERT), SLC6A4 (gene 6532) (UniProt P31645); assay: NVS_TR_hSERT: NovaScreen (NVS) Transporter Assay for human Serotonin Transporter (SERT) (AID 2283372)
How it was run: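 Radioligand binding to native SERT in human platelet membranes, read by filter-based scintillation counting 1 h after dosing. Primary screen in duplicate at 25 uM; actives followed up in concentration series; loss of signal versus DMSO baseline.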

[3] = target: Norway rat Vesicular Monoamine Transporter (VMAT2), neurotransmitter transporter, Slc18a2 (gene 25549) (UniProt Q01827); assay: NVS_TR_rVMAT2: NovaScreen (NVS) Transporter Assay for Norway rat Vesicular Monoamine Transporter (VMAT2), neurotransmitter transporter (AID 2283376);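 further: actives lower the bound radioligand signal below the DMSO level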
How it was run: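 Tissue: rat forebrain extract. Format: competitive radioligand binding, cell-free. Timepoint: 1 h. Readout: filter radiodetection/scintillation. Screen: 25 uM in duplicate, then concentration series for actives. Baseline: DMSO.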

[4] = target: Estrogen receptor (Homo sapiens) (UniProt P03372); assay: OT_ERa_GFPERaERE_0480: Odyssey Thera (OT) 8-hour HeLa Transcription Induction Assay for Estrogen Receptor (AID 2283381; active means hit-call score of the fitted dose curve at least 0.9, where 1 is the maximum; inactive means score below 0.9)
How it was run: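 HeLa cells expressing GFP reporter under estrogen response element, imaged 8 h after dosing. GFP induction quantified by high-content fluorescence microscopy image analysis; gain of signal fitted versus DMSO.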

[5] = target: Estrogen receptor (Homo sapiens) (UniProt P03372); assay: OT_ERa_GFPERaERE_0120: Odyssey Thera (OT) 2-hour HeLa Transcription Induction Assay for Estrogen Receptor (AID 2283382)
How it was run: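 HeLa cells were dosed for 2 h, then GFP reporter induction was quantified by fluorescence microscopy with high-content image analysis. Gain of signal fitted against DMSO baseline.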

[6] = target: Bile acid receptor (Homo sapiens) (UniProt Q96RI1); assay: OT_FXR_FXRSRC1_0480: Odyssey Thera (OT) 8-hour HEK293T Protein-Complementation Assay for Farnesoid X receptor/SRC-1 Co-activator (AID 2283383)
How it was run: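 HEK293T protein-fragment complementation assay: FXR and SRC-1 coactivator are fused to reporter fragments, and their interaction restores a fluorescent reporter. Readout was taken 8 h after dosing, with gain of signal fit relative to DMSO.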

[7] = target: Bile acid receptor (Homo sapiens) (UniProt Q96RI1); assay: OT_FXR_FXRSRC1_1440: Odyssey Thera (OT) 24-hour HEK293T Protein-Complementation Assay for Farnesoid X receptor/SRC-1 Co-activator (AID 2283384)
How it was run: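 HEK293T cells, 24 h after chemical dosing. FXR–SRC-1 coactivator interaction read as fluorescence from protein-fragment complementation of a split reporter. Gain of signal fitted against DMSO baseline.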

[8] = target: Retinoic acid receptor RXR-alpha (Homo sapiens) (UniProt P19793); assay: OT_NURR1_NURR1RXRa_0480: Odyssey Thera (OT) 8-hour HEK293T Protein Complementation Assay for Nurr1/retinoid X receptor (RXR) (AID 2283385)
How it was run: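 HEK293T cells expressing Nurr1 and RXRα fused to reporter fragments (protein-fragment complementation); fluorescence measured 8 h after dosing. Gain of signal fitted relative to DMSO.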

[9] = target: Retinoic acid receptor RXR-alpha (Homo sapiens) (UniProt P19793); assay: OT_NURR1_NURR1RXRa_1440: Odyssey Thera (OT) 24-hour HEK293T Protein Complementation Assay for Nurr1/retinoid X receptor (RXR) (AID 2283386)
How it was run: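 HEK293T protein-fragment complementation of Nurr1 and RXRα fused to reporter fragments; compounds 24 h. Fluorescence gain from reconstituted reporter fitted versus DMSO.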

[10] = target: Peroxisome proliferator-activated receptor gamma (Homo sapiens) (UniProt P37231); assay: NVS_NR_hPPARg: NovaScreen (NVS) Nuclear Receptor Binding Assay for human Peroxisome Proliferator-activated Receptor gamma (PPARg) (AID 2283370)
How it was run: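 Cell-free fluorescence polarization binding to human PPARg protein, read 2 h after dosing. Primary screen in duplicate at 25 uM, actives followed in concentration series; loss of signal relative to DMSO scored.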

[11] = target: Estrogen receptor beta (Homo sapiens) (UniProt Q92731); assay: OT_ER_ERbERb_1440: Odyssey Thera (OT) 24-hour HEK293T Protein-Complementation Assay for Estrogen Receptor-beta/-beta Homodimer (AID 2283380);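 further: fluorescence gain from ER beta LBD homodimer complementation read by laser scanning cytometry; scored as signal increase over DMSO baseline for both agonists and antagonists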
How it was run: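 Fluorescence increase, nuclear for agonists or whole-cell for antagonists, relative to DMSO vehicle, quantified by laser scanning cytometer after fixation and Draq5 staining. Readout from 24 h treatment of HEK293T cells carrying complementation-paired ER beta LBD (aa 310-547).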

[12] = target: rat Androgen Receptor (AR), Ar (gene 24208) (UniProt P15207); assay: NVS_NR_rAR: NovaScreen (NVS) Nuclear Receptor Binding Assay for rat Androgen Receptor (AR) (AID 2283366)
How it was run: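 Cell-free radioligand binding on extracts of prostate from testosterone-pretreated rats, read by filter-based scintillation counting 18 h after dosing. Loss of bound signal fitted positively versus DMSO; primary screen in duplicate at 25 uM, actives followed up in concentration series.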

[13] = target: guinea pig Sigma Receptor, Non-selective Binding, SIGMAR1 (gene 100135589) (UniProt Q60492); assay: NVS_OR_gSIGMA_NonSelective: NovaScreen (NVS) Nuclear Receptor Binding Assay for guinea pig Sigma Receptor, Non-selective Binding (AID 2283367)
How it was run: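 gp brain membr., radioligand displacement, 1 h, filtration + scint. counting; DMSO = baseline; 25 uM x2 primary, conc.-response confirm.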

[14] = target: human Norepinephrine Transporter (NET), SLC6A2 (gene 6530) (UniProt P23975); assay: NVS_TR_hNET: NovaScreen (NVS) Transporter Assay for human Norepinephrine Transporter (NET) (AID 2283377);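 further: cell-free membrane protein extracted from CHO cells expressing human NET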;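 on AC50: displacement of radioligand from human NET seen as loss of scintillation signal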
How it was run: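 Scintillation counts of filter-retained radioligand served as the readout, taken 1 h post-dosing in a cell-free CHO-derived system. Test chemicals ran first at 25 uM in duplicate; confirmed hits were retested across concentrations.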

[15] = target: Peroxisome proliferator-activated receptor gamma (Homo sapiens) (UniProt P37231); assay: OT_PPARg_PPARgSRC1_0480: Odyssey Thera (OT) 8-hour Protein-Complementation Assay for Peroxisome Proliferator-activated Receptor Gamma / SRC-1 Co-activator (AID 2283387);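 further: nuclear to cytoplasmic split Venus YFP fluorescence ratio reporting PPARg SRC-1 interaction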
How it was run: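 Split-YFP (IFP1/IFP2) PPARg/SRC-1 reporter, HEK293T, 37 °C, 5% CO2; 8 h compound; formaldehyde fix + Draq5; high-content imaging, N/C ratio, ≥350 cells/image, positive direction vs DMSO.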

[16] = system: guinea pig Dopamine Transporter (DAT), gene 100714898; assay: NVS_TR_gDAT: NovaScreen (NVS) Transporter Assay for guinea pig Dopamine Transporter (DAT) (AID 2283369);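 further: active compounds lower bound radioligand signal relative to DMSO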
How it was run: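 Guinea pig striatal membranes, cell-free radioligand binding with filter-based scintillation counting, read 2 h after dosing. Loss of signal versus DMSO baseline; single-concentration primary (25 uM) then concentration-response up to 50 uM.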

[17] = target: human Dopamine Transporter (DAT), SLC6A3 (gene 6531) (UniProt Q01959); assay: NVS_TR_hDAT: NovaScreen (NVS) Transporter Assay for human Dopamine Transporter (DAT) (AID 2283374);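 further: activity means loss of bound radioligand signal relative to DMSO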
How it was run: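 Test chemicals were first screened in duplicate at 25 uM, with actives retested as concentration series. Displacement of a specific radioligand from cell-free human dopamine transporter was measured after 1 h by filtration and scintillation counting.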

[18] = system: rat Norepinephrine Transporter (NET), gene 83511; assay: NVS_TR_rNET: NovaScreen (NVS) Transporter Assay for rat Norepinephrine Transporter (NET) (AID 2283373)
How it was run: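 Rat forebrain membranes; radioligand binding measured by filter-based scintillation counting 1 hour after dosing. Loss of specific binding versus DMSO baseline scored; primary screen in duplicate at 25 uM, actives followed up in concentration series.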

Measured: AC50

Chain of human Norepinephrine Transporter (NET), SLC6A2 (gene 6530) (P23975 whole entry, looked up): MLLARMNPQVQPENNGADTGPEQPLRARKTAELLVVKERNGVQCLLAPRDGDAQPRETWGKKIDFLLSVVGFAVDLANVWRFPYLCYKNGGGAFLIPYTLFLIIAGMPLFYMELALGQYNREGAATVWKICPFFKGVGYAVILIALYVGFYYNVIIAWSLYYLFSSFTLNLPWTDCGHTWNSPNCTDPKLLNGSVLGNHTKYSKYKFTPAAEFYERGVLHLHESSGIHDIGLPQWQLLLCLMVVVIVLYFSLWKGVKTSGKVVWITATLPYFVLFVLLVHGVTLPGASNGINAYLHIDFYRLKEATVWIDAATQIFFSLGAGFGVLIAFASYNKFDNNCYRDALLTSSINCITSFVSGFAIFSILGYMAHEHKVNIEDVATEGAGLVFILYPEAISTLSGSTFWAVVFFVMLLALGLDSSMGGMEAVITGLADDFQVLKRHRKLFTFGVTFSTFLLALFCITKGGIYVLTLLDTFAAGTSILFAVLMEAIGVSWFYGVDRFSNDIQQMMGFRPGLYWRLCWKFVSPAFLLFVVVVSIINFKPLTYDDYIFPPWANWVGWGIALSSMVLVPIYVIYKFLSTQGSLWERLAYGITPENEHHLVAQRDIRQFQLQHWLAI
Chain of Nuclear receptor subfamily 1 group I member 2 (Homo sapiens) (O75469 whole entry, looked up): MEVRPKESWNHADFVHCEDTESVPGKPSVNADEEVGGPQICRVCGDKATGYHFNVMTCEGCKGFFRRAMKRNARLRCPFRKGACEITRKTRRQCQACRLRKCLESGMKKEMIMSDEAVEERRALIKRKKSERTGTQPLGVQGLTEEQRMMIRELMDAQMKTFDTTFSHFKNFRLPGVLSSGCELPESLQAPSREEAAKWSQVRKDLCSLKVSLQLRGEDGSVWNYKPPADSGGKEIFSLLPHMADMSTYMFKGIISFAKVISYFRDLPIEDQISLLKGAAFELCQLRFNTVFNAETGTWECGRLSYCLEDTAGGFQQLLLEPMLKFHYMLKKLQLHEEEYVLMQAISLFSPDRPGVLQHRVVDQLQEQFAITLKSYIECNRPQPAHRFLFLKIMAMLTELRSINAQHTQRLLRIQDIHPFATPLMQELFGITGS
Chain of Peroxisome proliferator-activated receptor gamma (Homo sapiens) (P37231 whole entry, looked up): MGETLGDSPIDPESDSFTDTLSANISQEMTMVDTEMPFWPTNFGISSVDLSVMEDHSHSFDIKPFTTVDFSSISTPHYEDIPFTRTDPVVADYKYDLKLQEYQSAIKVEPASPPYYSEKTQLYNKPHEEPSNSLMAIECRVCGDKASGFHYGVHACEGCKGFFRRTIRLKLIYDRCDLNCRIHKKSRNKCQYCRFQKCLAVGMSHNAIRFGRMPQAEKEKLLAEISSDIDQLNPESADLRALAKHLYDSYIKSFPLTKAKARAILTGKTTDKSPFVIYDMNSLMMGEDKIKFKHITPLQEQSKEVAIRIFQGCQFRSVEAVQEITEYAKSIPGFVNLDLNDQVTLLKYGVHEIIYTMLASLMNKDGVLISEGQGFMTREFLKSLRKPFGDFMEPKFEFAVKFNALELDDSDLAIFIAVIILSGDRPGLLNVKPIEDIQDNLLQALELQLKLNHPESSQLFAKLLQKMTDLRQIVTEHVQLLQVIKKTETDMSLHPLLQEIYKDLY
Chain of human Dopamine Transporter (DAT), SLC6A3 (gene 6531) (Q01959 whole entry, looked up): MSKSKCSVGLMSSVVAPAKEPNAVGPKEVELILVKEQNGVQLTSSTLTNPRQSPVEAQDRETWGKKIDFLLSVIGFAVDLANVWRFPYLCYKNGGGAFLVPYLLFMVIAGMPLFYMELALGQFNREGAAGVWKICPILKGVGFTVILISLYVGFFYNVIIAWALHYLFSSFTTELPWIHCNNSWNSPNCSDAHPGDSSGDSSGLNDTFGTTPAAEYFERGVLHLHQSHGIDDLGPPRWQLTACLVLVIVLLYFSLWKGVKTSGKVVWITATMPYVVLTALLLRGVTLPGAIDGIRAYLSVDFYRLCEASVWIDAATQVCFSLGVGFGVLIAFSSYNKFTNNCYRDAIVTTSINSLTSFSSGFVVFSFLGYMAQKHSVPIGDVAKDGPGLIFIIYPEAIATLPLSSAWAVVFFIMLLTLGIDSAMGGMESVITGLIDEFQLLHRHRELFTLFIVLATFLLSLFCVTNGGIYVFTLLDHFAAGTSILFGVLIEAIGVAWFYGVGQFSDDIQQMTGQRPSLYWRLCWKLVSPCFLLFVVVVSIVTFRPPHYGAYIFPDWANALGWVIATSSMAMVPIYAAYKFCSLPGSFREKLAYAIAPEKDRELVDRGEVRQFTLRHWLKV
Chain of Bile acid receptor (Homo sapiens) (Q96RI1 whole entry, looked up, the tested form may be a part): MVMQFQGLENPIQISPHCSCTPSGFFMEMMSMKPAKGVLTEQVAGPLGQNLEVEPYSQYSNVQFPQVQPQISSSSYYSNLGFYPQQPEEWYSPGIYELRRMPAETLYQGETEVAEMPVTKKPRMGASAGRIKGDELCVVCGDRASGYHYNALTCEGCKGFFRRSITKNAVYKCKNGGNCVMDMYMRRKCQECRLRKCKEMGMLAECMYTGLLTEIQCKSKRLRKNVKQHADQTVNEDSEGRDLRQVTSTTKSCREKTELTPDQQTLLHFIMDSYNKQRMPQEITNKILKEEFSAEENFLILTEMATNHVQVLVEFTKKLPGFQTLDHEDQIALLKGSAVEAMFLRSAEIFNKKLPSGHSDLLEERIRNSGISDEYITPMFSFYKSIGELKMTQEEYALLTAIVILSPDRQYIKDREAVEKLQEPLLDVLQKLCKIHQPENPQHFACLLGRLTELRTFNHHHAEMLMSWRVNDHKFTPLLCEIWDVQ
Chain of Estrogen receptor beta (Homo sapiens) (Q92731 whole entry, looked up, the tested form may be a part): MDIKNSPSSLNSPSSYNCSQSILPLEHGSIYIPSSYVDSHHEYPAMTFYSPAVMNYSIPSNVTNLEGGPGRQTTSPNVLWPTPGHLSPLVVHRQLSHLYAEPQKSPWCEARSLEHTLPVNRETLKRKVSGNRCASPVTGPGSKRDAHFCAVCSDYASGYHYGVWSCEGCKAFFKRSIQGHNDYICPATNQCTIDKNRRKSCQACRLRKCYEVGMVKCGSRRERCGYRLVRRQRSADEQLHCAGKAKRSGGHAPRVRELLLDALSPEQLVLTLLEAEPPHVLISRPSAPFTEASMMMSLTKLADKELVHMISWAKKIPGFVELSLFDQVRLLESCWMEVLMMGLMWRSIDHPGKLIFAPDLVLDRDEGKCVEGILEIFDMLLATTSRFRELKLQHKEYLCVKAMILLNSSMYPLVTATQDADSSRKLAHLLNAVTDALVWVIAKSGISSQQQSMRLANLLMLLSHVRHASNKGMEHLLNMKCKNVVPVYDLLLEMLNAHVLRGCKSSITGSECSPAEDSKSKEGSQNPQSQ
Chain of Retinoic acid receptor RXR-alpha (Homo sapiens) (P19793 whole entry, looked up, the tested form may be a part): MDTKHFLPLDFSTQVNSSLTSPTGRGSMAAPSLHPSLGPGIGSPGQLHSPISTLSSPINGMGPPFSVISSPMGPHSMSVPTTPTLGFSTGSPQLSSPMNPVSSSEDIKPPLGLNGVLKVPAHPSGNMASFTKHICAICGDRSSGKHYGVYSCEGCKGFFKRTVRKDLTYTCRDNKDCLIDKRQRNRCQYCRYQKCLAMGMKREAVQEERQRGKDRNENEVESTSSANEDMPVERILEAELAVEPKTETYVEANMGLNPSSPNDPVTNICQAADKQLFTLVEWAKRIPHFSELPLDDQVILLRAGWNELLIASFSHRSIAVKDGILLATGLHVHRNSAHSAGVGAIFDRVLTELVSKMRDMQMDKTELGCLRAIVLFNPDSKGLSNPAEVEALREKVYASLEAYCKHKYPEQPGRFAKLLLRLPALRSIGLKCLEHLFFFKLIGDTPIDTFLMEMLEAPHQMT
Chain of guinea pig Sigma Receptor, Non-selective Binding, SIGMAR1 (gene 100135589) (Q60492 whole entry, looked up): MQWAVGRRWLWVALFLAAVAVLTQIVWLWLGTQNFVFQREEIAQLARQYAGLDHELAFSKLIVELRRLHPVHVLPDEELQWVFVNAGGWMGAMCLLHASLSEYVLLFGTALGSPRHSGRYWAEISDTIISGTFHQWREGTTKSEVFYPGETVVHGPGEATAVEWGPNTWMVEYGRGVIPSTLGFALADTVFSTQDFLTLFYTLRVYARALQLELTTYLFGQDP
Chain of Estrogen receptor (Homo sapiens) (P03372 whole entry, looked up): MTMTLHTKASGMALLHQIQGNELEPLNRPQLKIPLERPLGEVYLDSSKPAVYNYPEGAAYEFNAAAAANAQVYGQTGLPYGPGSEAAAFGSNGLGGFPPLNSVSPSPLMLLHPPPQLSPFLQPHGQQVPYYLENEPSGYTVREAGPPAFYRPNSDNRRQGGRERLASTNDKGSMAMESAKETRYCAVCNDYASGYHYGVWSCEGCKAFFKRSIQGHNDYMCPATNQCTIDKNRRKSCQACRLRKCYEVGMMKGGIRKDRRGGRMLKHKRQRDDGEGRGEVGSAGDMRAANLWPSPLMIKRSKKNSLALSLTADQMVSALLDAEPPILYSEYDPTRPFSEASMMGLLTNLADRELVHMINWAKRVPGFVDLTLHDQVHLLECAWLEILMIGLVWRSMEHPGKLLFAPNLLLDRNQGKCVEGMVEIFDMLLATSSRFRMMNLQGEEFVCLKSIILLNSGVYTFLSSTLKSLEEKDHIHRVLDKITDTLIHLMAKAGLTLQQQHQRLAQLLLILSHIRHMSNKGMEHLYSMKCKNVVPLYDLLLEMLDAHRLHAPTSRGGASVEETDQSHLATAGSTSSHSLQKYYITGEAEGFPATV
Chain of Norway rat Vesicular Monoamine Transporter (VMAT2), neurotransmitter transporter, Slc18a2 (gene 25549) (Q01827 whole entry, looked up): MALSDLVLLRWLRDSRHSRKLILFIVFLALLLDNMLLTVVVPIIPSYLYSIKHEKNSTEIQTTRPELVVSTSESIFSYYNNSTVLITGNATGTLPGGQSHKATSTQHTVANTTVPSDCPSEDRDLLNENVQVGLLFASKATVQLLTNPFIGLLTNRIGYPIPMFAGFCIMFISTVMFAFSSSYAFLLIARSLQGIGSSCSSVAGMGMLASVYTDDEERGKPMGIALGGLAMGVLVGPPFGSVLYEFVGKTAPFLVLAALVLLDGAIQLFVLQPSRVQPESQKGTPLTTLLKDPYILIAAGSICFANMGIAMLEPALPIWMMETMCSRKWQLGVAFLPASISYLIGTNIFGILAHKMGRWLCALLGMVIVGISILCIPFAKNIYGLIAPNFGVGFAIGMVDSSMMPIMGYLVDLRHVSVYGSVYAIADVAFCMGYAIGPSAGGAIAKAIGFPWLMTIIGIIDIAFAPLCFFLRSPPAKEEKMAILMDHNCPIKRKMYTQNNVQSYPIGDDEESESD

CC1=C2C[C@H]3[C@@H](CC=C4C[C@@H](O)CC[C@@]43C)[C@@H]2CC[C@]12O[C@@H]1C[C@H](C)CN[C@H]1[C@H]2C
inactive: [1] | [2] | [3] | [4] | [5] | [6] | [7] | [8] | [9]

CC(c1ccc(O)cc1)(c1ccc(O)cc1)c1ccc(O)cc1
active: [10] 4.96 µM | [4] 3.62 µM | [5] 2.96 µM
inactive: [8]

Cc1cccc(C)c1N
inactive: [11] | [4] | [5] | [6] | [7] | [9]
active: [10] 0.0218 µM

CCC(=O)O[C@H]1CC[C@H]2[C@@H]3CCC4=CC(=O)CC[C@]4(C)[C@H]3CC[C@]12C
active: [12] 1.53 µM [middle of 4 runs] | [11] 12.7 µM and 3.36 µM and 12.8 µM | [4] 12.3 µM | [8] 42.7 µM and 57.9 µM | [9] 73.3 µM and 73.7 µM and 78.4 µM
inactive: [1] | [13] | [10] | [11] | [4] | [5] | [8] | [9]

CO/C=C(/C(=O)OC)c1ccccc1COc1cccc(C(F)(F)F)n1
inactive: [10] | [11] | [4] | [5] | [8] | [9]
active: [6] 9.85 µM | [7] 3.27 µM | [8] 50 µM

O=C(O)C(F)(F)C(F)(F)C(F)(F)C(F)(F)C(F)(F)C(F)(F)C(F)(F)C(F)(F)F
inactive: [10] | [14] | [11] | [4] | [5] | [7] | [8]

CCCN(CCC)N=O
inactive: [13] | [11] | [4] | [5] | [8] | [9]

O=C(O)C(F)(F)C(F)(F)C(F)(F)C(F)(F)C(F)(F)C(F)(F)C(F)(F)C(F)(F)C(F)(F)F
inactive: [4] | [5] | [8] | [9] | [15]
active: [1] 25 µM | [10] 8.21 µM | [14] 25 µM

CCOC(=O)C(O)(c1ccc(Cl)cc1)c1ccc(Cl)cc1
inactive: [11] | [4] | [5] | [15]
active: [16] 14.3 µM | [17] 3.45 µM | [14] 15.5 µM

Nn1cnnc1
inactive: [10] | [11] | [4] | [5] | [9]
active: [3] 10.9 µM

CCC(C)c1cc([N+](=O)[O-])cc([N+](=O)[O-])c1O (stereo not given)
inactive: [10] | [11] | [4] | [5] | [7] | [8] | [9] | [15]

Nc1ccc(-c2ccc(N)cc2)cc1
inactive: [10] | [17] | [11] | [4] | [5] | [8] | [9] | [15]
active: [13] 25 µM | [16] 12.8 µM | [18] 14.3 µM | [14] 11.8 µM

Clc1ccc(C(c2ccccc2Cl)C(Cl)(Cl)Cl)cc1 (stereo not given)
active: [11] 2.14 µM and 2.1 µM and 2.35 µM | [8] 54.9 µM and 58.4 µM and 63.9 µM | [9] 59.9 µM
inactive: [1] | [9] | [15]

CCC(C)(c1ccc(O)cc1)c1ccc(O)cc1
inactive: [18] | [6] | [7] | [8] | [9] | [15]
active: [1] 16.7 µM and 11.4 µM and 9.16 µM | [16] 17.3 µM | [10] 5.51 µM | [17] 7.9 µM | [3] 5.28 µM | [14] 8.33 µM | [5] 213 nM [middle of 5 runs] | [6] 12.1 µM | [7] 30.2 µM and 32.2 µM | [8] 30.8 µM and 67 µM and 68.3 µM | [9] 92.5 µM and 87.7 µM

O=NN(c1ccccc1)c1ccccc1
active: [14] 14 µM
inactive: [16] | [10] | [4] | [5] | [6] | [7] | [8] | [9] | [15]

Oc1ccc(Cl)cc1Cl
inactive: [10] | [11] | [4] | [5] | [6] | [7] | [8]
active: [14] 9.75 µM

COS(=O)(=O)OC
inactive: [13] | [4] | [5] | [8] | [9]

ClC1=C(Cl)[C@]2(Cl)[C@@H]3[C@H]4C[C@H]([C@@H]5O[C@H]45)[C@@H]3[C@@]1(Cl)C2(Cl)Cl
inactive: [4] | [8] | [9]
